Results reported in the supplement of paper PMC6555819.

system: RARb homodimer (NR concentration 270 nM); test: PBM binding z-score (relative to random genomic background probes); higher = stronger binding; sequences stand for … in GC…GCGATTGACAGCGTAGAATGAAGG
Outline: (§1)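 Probes were double-stranded and carried 34-nt variable regions with direct-repeat seeds, single-nucleotide variants, half-site ablations and random human genomic background sequences, printed on custom Agilent 4×180K protein-binding microarrays. Arrays were incubated 1 h with ligand-free nuclear receptor dimers in PBS pH 7.4, 2% milk, 0.02% Triton X-100, 1 mM DTT, 0.2 mg/mL BSA and 0.4 mg/ml salmon testes DNA. Antibodies against each partner (one per run) detected binding, and scanned fluorescence was regression-normalized. Binding z-scores use the random background probes as reference.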

| Sequence | PBM binding z-score |
| --- | --- |
| ATATGTAGGTTATCGGGTCATTCAGTTTGCGCAT | 3.05 |
| TAGCCTAGGTCATGCGGGCTAGTATAGTGTCGGC | 2.99 |
| TTACCAAGGTGAAGTTCGTTGATCCCTCTGTAGA | 1.18 |
| TCAGACAGGTGAACGTAACTCAGGTACGCAGTCG | 0.813 |
| CCAGACAGGTGAGAAGGTAACTCATCCTCGATTA | 0.437 |
| TCTATTAGTTGATTAGGGCCACCGAAACAGCGGA | 0.67 |
| CCTTACGGGTCAAAGTTATAGCACGGGTGGTACG | 2.72 |
| CCTAGCAGGCCAATCTGGGTCACTCACGGCTTGA | 2.23 |
| CCGAGTAGGTTTTGGGGCATTCAGGCAACGGTGA | 0.615 |
| TAGCCTAGGTCATGGGGCCAGTATAGTACGCATC | 3.29 |
| CCGATTAGGTTATGGGGCATTCAGGCAACGGTGA | 1.11 |
| CGAACGAGCGCATGAGTTGATAGCAAATGCCGAT | -0.651 |
| CGTCCAAGGTCATAGGAGGTCTGTGAAGACAGAT | 3.75 |
| CGTCCAAGGTCATAGGATGTCAGTGAAGACAGAT | 4.04 |
| ACTAGCAGGCCAAGGGTCACTCATGATTAGTCCG | 3.68 |
| CCTCTTAGTTGACCATAAGGGCAACCGAAGCTCG | 2.25 |
| ATATGTAGGTTACATCCGGGGCATTCAGGCTATG | 1.23 |
| CCTAGCAGGCCAATCTGGGCCACTCAAGGCTTGA | -0.384 |
| CGTCCTAGGTCAAGGTCAGTGAAAGAGACTCGAA | 4.34 |
| GGAACGAGGGCAAGTTGGTAGCAGAGTTTGATGG | 1.6 |

| Sequence | PBM binding z-score |
| --- | --- |
| ACAGACAGGTGAGTGAAGGTTACTCAGCTGGACG | 0.978 |
| ACTTACGGGTCAACGAGGTGATAGCACGCGTATA | 2.98 |
| AGAACGAGGACACGCTGAGTTGATAGCAGAGTAG | 0.357 |
| AGAACGAGGGCAATGTGTTGATAGCACGGGTGGC | 1.23 |
| ACTTACGGGTCAACGAGGTTATATCACGCGTATA | 3.73 |
| GCTCGAAGGACAAGGTCAGAGCTTTGTCCGTAGA | 3.06 |
| CCTACTGGGCCATCCGGTCATTGATATCAACGTT | 1.9 |
| TTTATTAGTTGATTAGGGCAACCGAAACAGCGGA | 0.918 |
| CCTTACGGGTCACGAGGGTATAGCACGACGAGCG | 3.35 |
| CTCGAAAGGTCGGTTGAGATGAGTATACGGATAA | 1.74 |
| GTTATTAGTTGAAAGGGCAACCGAATGATTCTCG | 2.41 |
| ATCTCTAGGTAAGACGCAGTTCAGTGAAGAACGC | 0.117 |
| TCACATAGGTAAACAGGTGAAAGTCCGTAAGTTA | 0.832 |
| ATGGAAAGGTCGACGAGGTGAGTATACACCGTTT | 3.01 |
| CTACCAAGGTGATCAAGGTCGTTGATTACTATTC | 1.47 |
| ATCGAAAGGTCGTGAGGTGAGAATACAGAAAGGC | 3.14 |
| CCTAGTTGGTCAAGGTTACACACGCTATAGGTAC | 2.15 |
| TCTAGTTGGTCACTGAGGTCACACACGACGGGTA | 4.59 |
| AGAACGGGGGCACGCTGAGTTGATAGCAGAGTAG | 1.94 |

system: RARg:RXRa (NR concentration 270 nM, RXRa partner concentration 90 nM); test: as above
Outline: as §1

| Sequence | PBM binding z-score |
| --- | --- |
| ATATGTAGGTTATCGGGTCATTCAGTTTGCGCAT | 3.09 |
| TAGCCTAGGTCATGCGGGCTAGTATAGTGTCGGC | 3.77 |
| TTACCAAGGTGAAGTTCGTTGATCCCTCTGTAGA | 0.78 |
| TCAGACAGGTGAACGTAACTCAGGTACGCAGTCG | 0.793 |
| CCAGACAGGTGAGAAGGTAACTCATCCTCGATTA | 0.511 |
| TCTATTAGTTGATTAGGGCCACCGAAACAGCGGA | 0.31 |
| CCTTACGGGTCAAAGTTATAGCACGGGTGGTACG | 4.74 |
| CCTAGCAGGCCAATCTGGGTCACTCACGGCTTGA | 1.18 |
| CCGAGTAGGTTTTGGGGCATTCAGGCAACGGTGA | -0.245 |
| TAGCCTAGGTCATGGGGCCAGTATAGTACGCATC | 4.5 |
| CCGATTAGGTTATGGGGCATTCAGGCAACGGTGA | 0.701 |
| CGAACGAGCGCATGAGTTGATAGCAAATGCCGAT | -0.0221 |
| CGTCCAAGGTCATAGGAGGTCTGTGAAGACAGAT | 5.85 |
| CGTCCAAGGTCATAGGATGTCAGTGAAGACAGAT | 5.95 |
| ACTAGCAGGCCAAGGGTCACTCATGATTAGTCCG | 4.01 |
| CCTCTTAGTTGACCATAAGGGCAACCGAAGCTCG | 1.17 |
| ATATGTAGGTTACATCCGGGGCATTCAGGCTATG | 1.76 |
| CCTAGCAGGCCAATCTGGGCCACTCAAGGCTTGA | -0.481 |
| CGTCCTAGGTCAAGGTCAGTGAAAGAGACTCGAA | 5.41 |
| GGAACGAGGGCAAGTTGGTAGCAGAGTTTGATGG | 1.27 |

| Sequence | PBM binding z-score |
| --- | --- |
| ACAGACAGGTGAGTGAAGGTTACTCAGCTGGACG | 0.724 |
| ACTTACGGGTCAACGAGGTGATAGCACGCGTATA | 5.26 |
| AGAACGAGGACACGCTGAGTTGATAGCAGAGTAG | 0.807 |
| AGAACGAGGGCAATGTGTTGATAGCACGGGTGGC | 1.16 |
| ACTTACGGGTCAACGAGGTTATATCACGCGTATA | 5.37 |
| GCTCGAAGGACAAGGTCAGAGCTTTGTCCGTAGA | 3.15 |
| CCTACTGGGCCATCCGGTCATTGATATCAACGTT | 0.787 |
| TTTATTAGTTGATTAGGGCAACCGAAACAGCGGA | 0.811 |
| CCTTACGGGTCACGAGGGTATAGCACGACGAGCG | 5.85 |
| CTCGAAAGGTCGGTTGAGATGAGTATACGGATAA | 2.2 |
| GTTATTAGTTGAAAGGGCAACCGAATGATTCTCG | 1.75 |
| ATCTCTAGGTAAGACGCAGTTCAGTGAAGAACGC | 0.165 |
| TCACATAGGTAAACAGGTGAAAGTCCGTAAGTTA | 0.608 |
| ATGGAAAGGTCGACGAGGTGAGTATACACCGTTT | 4.09 |
| CTACCAAGGTGATCAAGGTCGTTGATTACTATTC | 0.906 |
| ATCGAAAGGTCGTGAGGTGAGAATACAGAAAGGC | 4.62 |
| CCTAGTTGGTCAAGGTTACACACGCTATAGGTAC | 1.49 |
| TCTAGTTGGTCACTGAGGTCACACACGACGGGTA | 4.76 |
| AGAACGGGGGCACGCTGAGTTGATAGCAGAGTAG | 3.62 |
